# HCMV inh: qHTS Assay for inhibitors of the human cytomegalovirus (HCMV) | HFF cells, HCMV-luciferase reporter, 72 h; stronger effect = lower value | activity change, negative = inhibition, % at 57.5 µM | AID 1259415, 2018 | 4.5% of 410,000 active; in the data active = activity change below about -60%; inconclusive = no clear call, values can overlap the other calls; inactive = above about -39%
#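 HFF cells seeded 16 h at 37C, treated with compounds, infected with luciferase-reporter HCMV at MOI 1 PFU/cell; luciferase read at 72 h post infection, normalized to buffer-only and Salinomycin controls.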
# HCV inh: qHTS Assay for Inhibitors of Hepatitis C Virus (HCV); Potency, µM (doses to about 41.8 µM), inactives show top-dose activity change, negative = inhibition, usual class: inhibitors; Huh7.5.1 HCVcc-Cre infection, luciferase reporter, 44 h; 3.4% of 340,000 active; active = well fitted inhibition curve with a large enough effect; inconclusive = small, poorly fitted or top-dose-only effect, or another doubt; inactive = no such curve, though single readings can be large or run the other way; note: potency is the fitted concentration of half-maximal effect
#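 HCVcc-Cre virus at an moi near 0.5 was added right after compound to cells cultured 4 h from seeding (1,000 cells/well). Luciferase activity was determined 44 h later, 15 min after substrate addition at RT.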
# FMDV antiviral: High Throughput Screening for Foot and Mouth Disease Virus Antivirals; FMDV antiviral cell-based qHTS; Potency, µM (top dose mostly 57.9 µM), without a hit: at the top dose activity change, negative = inhibition, actives largely listed as inhibitors; 1.2% of 410,000 active; calls by dose curve; tested in HEK293T cells; note: read-out not given here; potency is the fitted concentration of half-maximal effect; nearly all actives have a fitted effect of over 45% in size
# VACV mCherry inh: qHTS for Stage-Specific Inhibitors of Vaccinia Orthopoxvirus: mCherry Reporter Primary qHTS; 0.63% of 310,000 active; Potency, µM (titrated, usually from 36.5 µM), without a hit: at the highest dose activity change, negative = inhibition, hits mostly inhibitors; AID 720579, 2013; Vaccinia virus mCherry reporter infection, fluorescence; calls by dose curve; tested in A549 cells; note: potency is the fitted concentration of half-maximal effect; nearly all actives have a fitted effect of over 35% in size
# Vaccinia Venus: qHTS for Stage-Specific Inhibitors of Vaccinia Orthopoxvirus: Venus Reporter Primary qHTS; Vaccinia virus Venus reporter expression, fluorescence; Potency, µM (titrated, usually from 36.5 µM), for inactives: at the highest dose activity change, negative = inhibition, hits mostly inhibitors; 0.46% of 330,000 active; AID 720580, 2013; calls by dose curve; tested in A549 cells; note: potency is the fitted concentration of half-maximal effect; nearly all actives have a fitted effect of over 30% in size
# * hit, by the source's call; i = inactive; ? = inconclusive; . = no result shown; [ ] = dose if it differs, or a comment. Hits are enriched below; roughly 7.3% of the tested compounds scored in any of these assays. % is set by controls: 0 for no effect and ±100 for the full control effect.
SMILES,HCMV inh,HCV inh,FMDV antiviral,VACV mCherry inh,Vaccinia Venus
Cc1cccc(NC(=O)Cc2coc3ccc4ccccc4c23)n1,-70*,?,-5%,i,3%
O=C(Cn1nc(CNc2ccc(Cl)cc2)[n+]2c1CCCCC2)c1ccc(Br)cc1,15,41%,0%,-6%,2%
COc1ccccc1N1CCN(C(=O)c2cccc(N3C(=O)NC4CC3(C)Oc3ccccc34)c2)CC1 (stereo unspecified),-4,-21%,-26%,?,-28%
CCC(=O)N[C@@H]1c2ccccc2C2(CCN(Cc3cnc(N(C)C)s3)CC2)[C@H]1OC,.,.,8%,-13%,-3%
CCc1ccccc1NC(=O)N1CC(CC)Oc2ccc(Cl)cc21 (stereo unspecified),-61*,.,-17%,9%,-2%
OC(CNc1ncnc2sccc12)c1ccccc1 (stereo unspecified),?,3.2µM*,2%,-6%,-28%
COc1ccc2ccccc2c1/C=N/Nc1cccc(C(=O)O)c1,28,2%,12%,6%,3%
O=C(Cc1ccc(S(=O)(=O)N2CCOCC2)s1)Nc1cc(C(F)(F)F)cc(C(F)(F)F)c1,-80*,11µM*,0%,.,.
CCc1ccccc1NC(=O)c1ccc2c(c1)CCCN2S(C)(=O)=O,27,.,22%,-10%,-6%
c1ccc(CNc2c3c(nc4ccccc24)CCC3)cc1,?,?,?,-2%,-22%
Cc1ccc(Nc2ccc([N+](=O)[O-])ccc2=O)cc1,-25,-15%,34%,-27%[7.34 µM],-5%[7.34 µM]
Cc1ccc(CN2CCN(C(=O)C3CCCO3)CC2)cc1 (stereo unspecified),4,1%,13%,i,2%
Brc1ccc(N2O[C@H]3C=C[C@@H]2C3)nc1,41,.,.,.,.
COc1cccc(N2CC(NC(=O)c3cccc(OC)c3OC)CC2=O)c1 (stereo unspecified),56,.,-14%,-11%[7.34 µM],-6%[7.34 µM]
O=C(Nc1ccc(N=Nc2ccccc2)c(NC(=O)C2CCCO2)c1)C1CCCO1 (stereo unspecified),-61*,2µM*,35%,-12%,?
Cc1cc(N2CCCCCC2)nc(-c2ccccc2O)n1,46,13µM*,-22%,.,-27%
CCCCC(=O)NC(c1ccc(Cl)cc1)c1ccc2cccnc2c1O (stereo unspecified),-98*,?,-3%,6.3µM*,?
C[C@H]1[C@@H](NS(=O)(=O)c2ccc(C(F)(F)F)cc2)CC[C@@]23CCCN2C(=O)CCC[C@@H]13,-25,.,.,.,.
CCOc1ccccc1CN(CCc1ccc2c(c1)OCO2)Cc1ccc(CC)cc1,?,.,-2%,-12%,0%
COc1cc(C(=O)Nc2nc(-c3ccc(Cl)cc3)c(C)s2)ccc1OCC(=O)Nc1ccc(F)cc1,-30,?,28µM*,-11%,-10%
CCCC(=O)NC(c1ccccc1)c1c(O)ccc2ccccc12 (stereo unspecified),9,?,-18%,.,.
O=C(CS(=O)(=O)c1ccccc1)CS(=O)(=O)c1ccccc1,66,.,.,.,.
COC(=O)c1cc(NC(=O)c2ccc(-c3ccccc3)cc2)ccc1Cl,-23,10µM*,-15%,-18%,-10%
COc1cc2c(cc1OC)C1[C@H]3C(=CC[C@H]1OC2O)CCN3C (stereo partly specified),-103*,10%,-4%,i,-10%
Cc1nn(Cc2ccccc2)c(Cl)c1C(=O)Nc1ccc(OC(F)(F)F)cc1,-69*,-28%,-26%,-19%,-29%
SMILES,HCMV inh,HCV inh,FMDV antiviral,VACV mCherry inh,Vaccinia Venus
COc1ccc(C(C)=O)cc1COC(=O)c1cc2ccccc2cc1O,-3,-22%,-19%,-28%,0%
COc1ccc(-c2noc(-c3cccc(OC)c3OC)n2)cc1,40,.,21%,-12%,-16%
CC(C)(C)n1ncc2c(=O)n(CC(=O)OCc3ccccc3)cnc21,?,12%,14µM*,.,-19%
COc1ccc(N2C(=O)CN(Cc3ccc(OC)c(OC)c3)C2=S)cc1,-81*,?,-21%,i,-5%
COC(=O)C(CC(=O)c1ccc(Br)cc1)n1ccnc1 (stereo unspecified),.,1.3µM*,.,-12%,-5%
Cc1ccc2c(c1)[C@@H]1CN(C)CC[C@@H]1N2C(=O)Nc1cccc(C(F)(F)F)c1,-1,10µM*,-13%,.,.
COc1cccc(-c2nn(C)c3sc(C(=O)NCc4ccc(OC)cc4OC)cc23)c1,-39,.,-17%,?,-27%
COCCn1c(=O)c(-c2ccccc2)nc2cnc(Nc3cccc(OC)c3)nc21,.,.,-17%,.,.
COc1ccc(Nc2cc(C(=O)NCCCN3CCN(c4ccc(OC)cc4)CC3)c3ccccc3n2)cc1,-75*,.,40µM*,?,?
Cc1cc(S(=O)(=O)NC(C)C)ccc1OCC(=O)N1CCN(Cc2ccc3c(c2)OCO3)CC1,-84*,?,?,-15%,?
Oc1c(C(c2ccccc2F)N2CCC3(CC2)OCCO3)sc2nc(-c3ccco3)nn12 (stereo unspecified),11,.,12%,-5%,-3%
CC(=O)c1ccc2c(c1)C1C(Cl)C(Sc3ccccc3[N+](=O)[O-])CC1C(c1ccccc1[N+](=O)[O-])N2 (stereo unspecified),-88*,2.2µM*,-25%,-16%,-23%
CC(C)(C)n1nnnc1C(C1CC1)N1CCC(n2c(=O)[nH]c3ccccc32)CC1 (stereo unspecified),-10,.,-26%,24%,4%
O=C(O)c1ccc(Nc2cc(Cl)c3nonc3c2[N+](=O)[O-])cc1,3,-4%,40µM*,-2%,-3%
Cc1nnc(Nc2ccc(C(=O)O)cc2)[nH]c1=O,?,4%,4%,i,-3%
Cc1cc2nc(CCN(C(=S)NCC(C)C)C3CCCC3)[nH]c2cc1C,-85*,?,.,?,?
COc1ccc(CCN(C)C(=O)c2cnn(-c3nccc(-c4ccc(C)o4)n3)c2C)cc1OC,.,.,32%,-17%,-11%
Cc1ccc(-c2nnc(Nc3cccc(O)c3)c3ccccc23)cc1S(=O)(=O)N1CCOCC1,-61*,.,-48%,-20%,-28%
CC(C)(C)n1ncc2c(=O)n(Cc3cccc(Cn4cnc5c(cnn5C(C)(C)C)c4=O)c3F)cnc21,-88*,.,11µM*,.,.
CC(C)CNc1c2c(nc3ccccc13)CCC2,-68*,?,?,-28%,?
O=C(O)c1cccc(N/N=C/c2cccc3ccccc23)c1,134,7%,4µM*,-3%,-1%
Cc1cc(C)c(NC(=O)CNC(=O)Cc2ccc(S(=O)(=O)N3CCOCC3)s2)c(C)c1,10,-4%,-5%,.,.
Cc1ccc(C(C(=O)NC2CCCCC2)N(C(=O)CCCC(=O)Nc2ccccn2)c2ccc3c(c2)OCCO3)cc1 (stereo unspecified),-63*,-16%,28%,.,.
COc1cccc(-c2nn(C)c3sc(C(=O)N4CCOCC4)cc23)c1,90,-7%,-21%,i,-21%
COc1ccc(CCn2c(=N)c(C(=O)NCc3ccco3)cc3c(=O)n4ccccc4nc32)cc1OC,-95*,?,-13%,.,.

# Bioassay records: PubChem, National Center for Advancing Translational Sciences (NCATS)
